Test results taken from PubChem BioAssay AID1578 (Sanford-Burnham Center for Chemical Genomics, 2009).
The campaign covered roughly 290,000 compounds. About 3,000 (1%) were called active. For the sample, actives were picked, then their nearest neighbours and some compounds at random. Unmarked numbers belong to inactive results. No stated cut-off is given here; in the data, active means inhibition mostly above about 36% (no sharp cut-off); inactive means mostly below about 34%.

Assay: NOD1 signaling inhibitors, primary screen, cell-based, luminescence, uHTS (AID 1578);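 further: HEK-293T reporter cells stimulated with the NOD1 agonist gamma-tri-DAP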
Settings: NOD1-driven NF-kB luciferase reporter cells, at 4 µM, hits give high values

SMILES | inhibition
N#C/C(=C\C=C\c1ccccc1[N+](=O)[O-])C(=O)NCc1ccccc1 | 97.3% (active)
CCOC(=O)CC1C(=O)NCCN1c1nc2c(C)cccn2c(=O)c1/C=C1\SC(=S)N(C(C)CC)C1=O (stereo not given) | 35.4% (active)
CCOc1ccc2nc(SCC(=O)Nc3ccc4c(c3)OCO4)sc2c1 | 67.3% (active)
COc1ccc(/C=C/c2cc(C(F)(F)F)[nH]c(=O)n2)cc1OC | 44.3%
C/C(=N\NC(N)=O)c1cccc(Cl)c1 | 29%
CCN1/C(=C\C(C)=O)Sc2ccc(OC)cc21 | 16.9%
COc1cccc(NC(=O)CN2C(=O)COc3ccc(Cl)cc32)c1 | 26.8%
O=C(Nc1cccc(-c2nnc(-c3ccccc3)o2)c1)C1CCCCC1 | 30.6% (active)
O=C(N/N=C/c1ccc(Cl)cc1Cl)C(=O)NC1CC1 | -3.9%
CC(C)COP(=O)(c1ccc(N(C)C)cc1)C(O)c1ccc(N(C)C)cc1 (stereo not given) | 2.4%
CCc1nccn1Cc1cc(C=O)ccc1OC | 15%
O=C(NCCCN1CCCC1)[C@H](CSCc1ccccc1)N1Cc2ccccc2C1=O | -6.7%
O=C(NC1CCCCC1)c1ccc(S(=O)(=O)c2ccccc2Cl)c([N+](=O)[O-])c1 | 91.4% (active)
COc1ccc(N2CCN(C(=O)NC(=O)c3ccc(Cl)cc3)CC2)cc1 | -13.4%
CSc1ccc(CN2CCC(Cc3ccccc3)CC2)cc1 | 80.3% (active)
COCc1[nH]nc2c1C(c1ccc(OC)c(OC)c1)C(C#N)=C(N)O2 (stereo not given) | -5.1%
CCOc1ccc(-c2nc(N)ncc2-c2ccccc2)c(O)c1 | 2.9%
CCC(=O)c1cccc2c1N=CC1=C(CC(C)(C)CC1=O)N2 | -20.6%
COc1ccc(/C=N/Nc2nnc(Cc3ccc(OC)c(OC)c3)c(=O)[nH]2)cc1OC | 4.2%
Brc1ccc(C=Nc2ccc3c(c2)OCCOCCOCCO3)s1 | -40.4%
COCC(=O)N1CCC(n2nnc3cc(C(F)(F)F)ccc32)CC1 | -11.5%
Cc1ccc(CNC(=O)CCS(=O)(=O)c2cc3c(cc2Cl)NC(=O)CO3)o1 | -10.7%
COc1ccc(N(CC(=O)NCc2ccco2)C(=O)CCC(=O)Nc2nccs2)c(OC)c1 | -20.5%
COc1nc(OC)nc(Oc2ccc(Cl)cc2[N+](=O)[O-])n1 | 0.6%

SMILES | inhibition
O=C(CCCC1=NS(=O)(=O)c2ccccc2N1)Nc1ccccc1 | -7.6%
O=C(NCc1cccnc1)c1ccc(-c2ccc(Cl)cc2)o1 | -19.4%
C=CCn1c(SCc2nc3cc(C(F)(F)F)ccc3c(=O)[nH]2)nc2sc(CC)cc2c1=O | -9.3%
CC(=O)c1cccc(NC(=O)Nc2ccc(C(=O)N3CCOCC3)cc2)c1 | 5.9%
CC[n+]1c(/C=C/c2c[nH]c3ccccc23)ccc2cc(C)ccc21 | 79.9% (active)
O=C(O)Cc1sc(-c2ccccc2Cl)nc1-c1ccccc1 | 44% (active)
Cc1cc(N2CCN(c3nc(-c4ccc([N+](=O)[O-])cc4)cs3)CC2)c2ccccc2n1 | 3.5%
COc1ccc(-c2csc(/C(C#N)=C\c3ccc(OC)c([N+](=O)[O-])c3)n2)cc1 | -19.7%
Cc1nn(C)c(Cl)c1NC(=O)OCc1ccc(Cl)cc1Cl | 68.3% (active)
COCCNC(=O)[C@@]1(C)C=C[C@@H](Cc2ccccc2)N1C(=O)c1ccccc1 | -45.4%
Cc1cc(=O)oc(C)c1C(=O)NNC(=O)C1(C)CC1Br (stereo not given) | -8.9%
CCCCCC1CC(=O)N(Cc2ccc(Cl)cc2)C(=O)N1 (stereo not given) | 7.7%
CCOC(=O)c1cnc2nc(NCc3ccc(OC)c(OC)c3)[nH]n2c1=O | -26.1%
O=C(NCc1ccccc1)c1cnsn1 | -16.6%
CCCCOc1cccc(C(=O)NC(=S)Nc2cccc(NC(=O)c3ccccc3Cl)c2)c1 | -15.9%
Cc1nn(C)cc1/C=N\NC(=O)Cc1ccc([N+](=O)[O-])cc1 | -27.7%
CC(=O)c1cccc(NC(=O)C2C(c3ccccc3)C2(Cl)Cl)c1 (stereo not given) | -15.1%
Oc1ccc(Br)cc1C=Nc1ccc2c3c(cccc13)CC2 | 101% (active)
COc1ccc(NC(=O)Nc2nnc(-c3cccs3)s2)cc1 | -3%
O=C(Nc1ccc(S(=O)(=O)N2CCCC2)cc1)c1cc(=O)c2ccccc2o1 | -3.6%
Cc1cccc(S(=O)(=O)Nc2ccc(-c3nc4ccc(C)cc4s3)cc2)c1 | -35.8%
O=C(Nc1ccc(O)cc1)c1cc2ccccc2c(=O)s1 | -2.1%
COc1cc2c3c(c1)C1(C(=O)N3C(C)(C)C=C2C)C(C#N)=C(N)Oc2cc(C)oc(=O)c21 (stereo not given) | -10.4%
N#C/C(=C\c1ccc([N+](=O)[O-])o1)c1nc2ccccc2[nH]1 | 96.8% (active)

SMILES | inhibition
Cn1cc2ccc([N+](=O)[O-])cc2n1 | -6.5%
Cc1cc2oc(=O)cc(CN3CCOCC3)c2cc1Cl | 6.3%
Cc1ccc(NC(=O)c2ccccc2N(C)S(=O)(=O)c2ccccc2)c(C)c1 | -8.8%
CCOC(=O)CS(=O)(=O)c1nc(-c2ccccc2)cc(C(F)(F)F)n1 | 69.2% (active)
COc1ccc(C(C(=O)NC2CCCCC2)N(C(=O)c2snc(C(N)=O)c2N)c2ccc(OC)cc2OC)cc1 (stereo not given) | -7.1%
N=C1C(c2nc3ccccc3s2)=C(O)CN1NC(=O)c1ccc([N+](=O)[O-])cc1 | 102% (active)
CCc1ccc(-n2c(SCC(=O)N3CCC(C(=O)O)CC3)nnc2-c2ccncc2)cc1 | -31.9%
CCN(CC)S(=O)(=O)c1cc(C(=O)OCC(=O)c2ccc3c(c2)NC(=O)CO3)ccc1F | -21.3%
Cc1ccc([N+](=O)[O-])cc1N(CC(=O)NCC1CCCO1)S(C)(=O)=O (stereo not given) | 60.2% (active)
O=C(CC(C(=O)O)c1ccc(Cl)cc1)c1ccccc1 (stereo not given) | -13%
CC(C)(C)N1CC(COc2ccccc2)OC1=O (stereo not given) | -21.9%
COC(=O)C(Cc1c[nH]c2ccccc12)NC(=O)c1cccs1 (stereo not given) | -7.6%
Cc1ccc(S(=O)(=O)CCSc2n[nH]c(=O)n2-c2ccccc2)cc1 | -6.8%
CCSc1nc2ccccc2n1CC(=O)N1CCCCC1 | 14.8%
COc1ccc(CC(=O)Oc2ccc(F)cc2)cc1 | -9.7%
COc1ccc(CNC(=O)CSc2nc3ccc(C)cc3[nH]2)cc1OC | 0.6%
Cc1ccc2nc(/C(C#N)=C\c3ccc([N+](=O)[O-])o3)[nH]c2c1 | 0.5%
Cc1ccc(NC(=O)C2CC(=O)n3ncnc3N2)cc1C (stereo not given) | -33.1%
COc1ccccc1N1CCN(c2ccc([N+](=O)[O-])cc2Cl)CC1 | 7.1%
O=C(/C=C/c1ccc(OCCCF)cc1)Nc1ccnc(-c2cccnc2)n1 | 8.2%
c1ccc2c(c1)OCC(CNc1ncnc3sccc13)O2 (stereo not given) | 57.1%
Cn1c(CNC(=O)c2ccc(F)cc2)cc2ccccc21 | -17.9%
CCOC(=O)c1c(C)[nH]c(C(=O)COC(=O)c2ccccn2)c1C | 1%
CCC(C(=O)c1ccc2ncccc2c1)c1ccccc1 (stereo not given) | -3.6%

SMILES | inhibition
Oc1ccc(-c2cn3ccccc3n2)cc1 | -2%
CN(Cc1ccccc1)C(=O)c1ccccc1NC(=O)c1ccccc1 | -20.6%
Nc1nc(SCC(=O)N2CCCCC2)[nH]c(=O)c1NC(=O)c1cccs1 | -15.7%
O=C(CN1C(=O)S/C(=C\c2cccs2)C1=O)Nc1ccc(O)cc1C(=O)O | 38.9%
Nc1nccnc1C(=O)OCC(=O)NNC(=O)c1ccccc1 | -27.6%
O=C(Nc1ccn(Cc2cccc3ccccc23)n1)c1cccnc1 | 7.1%
CCC(C(=O)O)N1C(=O)C2CCCCC2C1=O (stereo not given) | 4.4%
Nc1nc(CSCc2ccccc2)nc(N2CCOCC2)n1 | 2%
CN(Cc1c(C(=O)N(C)Cc2ccccc2)nc2ccccn12)CC1Cc2ccccc2O1 (stereo not given) | 64.7% (active)
O=C(CCl)N(c1ccccc1)C1CCS(=O)(=O)C1 (stereo not given) | 93.2% (active)
C=C(C)COc1ccc(-c2[nH]ncc2-c2ccc(Br)cc2)c(O)c1 | -22.6%
Cc1nc(SCC(=O)N2CCN(c3ccccc3)CC2)c2oc3ccccc3c2n1 | 33.4%
O=C(Sc1nnc(-c2ccccc2)o1)N1c2ccccc2Sc2ccccc21 | -37.4%
O=C(O)c1ccc(N/N=C/c2ccc(C(F)(F)F)cc2)cc1 | 17.4%
COc1ccccc1OCc1n[nH]c(=S)n1Cc1ccccc1 | -18.7%
CC(=O)c1cc(C#N)c(NCc2ccccc2)nc1C | -40.7%
COC(=O)c1cccc(NC(=O)C2COc3ccccc3O2)c1 (stereo not given) | -42.9%
CN(CCOCCOc1ccc(Cl)cc1Br)Cc1ccccc1 | -30.1%
CN(/N=C/c1cc(Cl)ccc1O)C1=NS(=O)(=O)c2ccccc21 | 30.8% (active)
COc1cc(/C=N/NC(=O)C2C3CCCCC32C)cc(Br)c1O (stereo not given) | 6.5%
Clc1cccc(-c2nc(-c3ccccn3)no2)c1 | -17.2%
c1csc(-c2csc3ncnc(NCCCN4CCOCC4)c23)c1 | 30.7%
O=c1oc2ccccc2cc1-c1cn2cccnc2n1 | -55.7%
